Screening data (PubChem BioAssay)
Pol eta inh-1: qHTS for Inhibitors of Polymerase Eta; DNA polymerase eta (Homo sapiens), Q9Y253; recombinant Pol eta, fluorescent DNA replication assay; Potency, µM (doses to about 114 µM), for inactives: at the highest dose activity change, negative = inhibition, most hits filed as inhibitors; 1.2% of 390,000 active; AID 588591, 2011; also: potency is read from the fitted curve at half-maximal effect; % is scaled to controls: 0 for no effect and ±100 for the full control effect
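Pol eta at 10 nM preincubated with compounds 15 min at room temperature; reaction started with fluorescent substrate (50 nM final) and read kinetically at 0 and 10 min.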
POLI inh: qHTS for Inhibitors of Polymerase Iota; Pol iota fluorescent replication assay, 10 min; Potency, µM (titrated, usually from 115 µM), without a hit: at the top dose activity, negative = inhibition, most hits filed as inhibitors; 1% of 390,000 active; also: potency is read from the fitted curve at half-maximal effect
Target sequence (Q9UNA4 whole entry, looked up): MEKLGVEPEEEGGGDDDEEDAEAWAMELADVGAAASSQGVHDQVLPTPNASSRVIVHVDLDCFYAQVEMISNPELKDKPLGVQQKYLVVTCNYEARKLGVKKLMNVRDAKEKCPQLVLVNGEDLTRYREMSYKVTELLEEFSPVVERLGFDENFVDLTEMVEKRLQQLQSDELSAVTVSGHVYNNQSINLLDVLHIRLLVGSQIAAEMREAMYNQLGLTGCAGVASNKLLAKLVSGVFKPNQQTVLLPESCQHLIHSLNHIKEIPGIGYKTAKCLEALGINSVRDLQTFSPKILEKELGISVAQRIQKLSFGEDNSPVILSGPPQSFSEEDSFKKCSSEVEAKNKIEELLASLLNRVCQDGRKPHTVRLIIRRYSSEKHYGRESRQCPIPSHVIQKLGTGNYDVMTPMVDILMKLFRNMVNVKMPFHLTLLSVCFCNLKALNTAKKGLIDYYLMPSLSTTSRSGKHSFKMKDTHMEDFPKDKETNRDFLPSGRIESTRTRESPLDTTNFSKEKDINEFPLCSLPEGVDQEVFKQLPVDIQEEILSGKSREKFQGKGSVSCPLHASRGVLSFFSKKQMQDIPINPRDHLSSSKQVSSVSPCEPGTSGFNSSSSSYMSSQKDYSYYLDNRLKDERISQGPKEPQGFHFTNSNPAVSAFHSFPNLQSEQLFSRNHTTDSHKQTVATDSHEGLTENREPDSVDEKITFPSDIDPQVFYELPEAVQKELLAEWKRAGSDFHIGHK
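Fluorescent replication assay read twice, at 0 min and 10 min after adding 50 nM (final) substrate. Enzyme (10 nM) and compounds were first incubated 15 min at room temperature; enzyme-free buffer wells were negative controls.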
Pol beta inh: qHTS Assay for Inhibitors of DNA Polymerase Beta; Pol beta primer extension/strand displacement, fluorescence kinetic; Potency, µM (top dose mostly 114 µM), for the others: at the top dose activity change, negative = inhibition, most hits filed as inhibitors; 1.3% of 340,000 active; AID 485314, 2010; also: potency is read from the fitted curve at half-maximal effect; % is scaled to controls: 0 for no effect and ±100 for the full control effect
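Kinetic readout of DNA synthesis with strand displacement by Pol beta. Compound and 10 nM enzyme sit 15 min at room temperature; 50 nM substrate starts the reaction, read immediately and at 10 min.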
TDP1 inh: qHTS Assay for Inhibitors of Tyrosyl-DNA Phosphodiesterase (TDP1). Potency, µM (titrated, usually from 130 µM), for inactives: at the highest dose activity change, negative = inhibition, actives largely listed as inhibitors. 0.28% of 350,000 active. AID 485290, 2010. Tyrosyl-DNA phosphodiesterase 1 (Homo sapiens), Q9NUW8. recombinant TDP1, AlphaScreen DNA substrate cleavage; also: potency is read from the fitted curve at half-maximal effect; % is scaled to controls: 0 for no effect and ±100 for the full control effect; nearly all actives have a fitted effect of over 40% in size
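Enzyme-compound mixtures sat 15 min at room temperature, followed by a 5 min reaction with 15 nM final substrate and 10 min with AlphaScreen beads. Recombinant human Tdp1 was used at 1 nM final.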
Pol kappa inh-1: qHTS for Inhibitors of Polymerase Kappa; DNA polymerase kappa (Homo sapiens), Q9UBT6; purified Pol kappa, fluorescent DNA synthesis assay, 10 min; Potency, µM (titrated, usually from 107 µM), for the others: top-dose activity, negative = inhibition, most hits filed as inhibitors; 0.53% of 400,000 active; AID 588579, 2011; also: potency is read from the fitted curve at half-maximal effect; % is scaled to controls: 0 for no effect and ±100 for the full control effect
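50 nM final substrate added after 15 min RT preincubation of 10 nM Pol kappa with compound; fluorescence read at 0 and 10 min.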
PGK validate: qHTS for inhibitors of Phosphogylcerate Kinase: Hit Validation Screen; shares compounds with Pol kappa inh-1; TbPGK coupled GAPDH assay, Kinase-Glo luminescence; Potency, µM (highest dose often 57.5 µM), inactives show at the highest dose activity change, negative = inhibition, actives largely listed as inhibitors; 79% of 500 active; AID 686980, 2013; also: potency is read from the fitted curve at half-maximal effect; % is scaled to controls: 0 for no effect and ±100 for the full control effect; nearly all actives have a fitted effect of over 65% in size
Pol iota confirm: qHTS for Inhibitors of Polymerase Iota: Confirmatory Assay for Cherry-picked Compounds; shares compounds with Pol kappa inh-1; Pol iota primer extension, TAMRA/BHQ fluorescence; Potency, µM, actives largely listed as inhibitors; 77% of 1,500 active; also: potency is read from the fitted curve at half-maximal effect
GALK confirm: Confirmation Assay for Inhibitors of Human Galactokinase (GALK) | shares compounds with Pol eta inh-1 | Potency, µM (top dose mostly 115 µM), without a hit: at the top dose activity, negative = inhibition, most hits filed as inhibitors | 70% of 150 active | purified GALK, Kinase-Glo ATP depletion luminescence
Redox cycling: Confirmatory Assay for Inhibitors of Human Galactokinase (GALK): Phenol-HRP redox assay counterscreen. shares compounds with Pol eta inh-1. Phenol red-HRP H2O2 redox cycling, absorbance 600 nm. Potency, µM (top dose mostly 115 µM), for the others: at the highest dose activity change, negative = H2O2 signal, hits mostly inhibitors. 40% of 150 active. AID 2035, 2009
HEK293 viability: Secondary Assay for Inhibitors of Human Galactokinase (GALK): HEK-293 Cell Viability Assay | HEK-293 viability, ATP luminescence (CellTiter-Glo), 24/48 h | Potency, µM (titrated, usually from 46.1 µM), for the others: top-dose activity change, negative = cytotoxicity, actives largely listed as inhibitors | shares compounds with Pol eta inh-1 | AID 2547, 2010 | 10% of 170 active; also: potency is read from the fitted curve at half-maximal effect; % is scaled to controls: 0 for no effect and ±100 for the full control effect
Pol kappa inh-2: qHTS for Inhibitors of Polymerase Kappa: Confirmatory Assay for Cherry-picked Compounds; shares compounds with Pol eta inh-1; purified Pol-kappa, fluorescent strand-displacement substrate; Potency, µM, actives largely listed as inhibitors; 76% of 920 active; AID 720501, 2013; also: potency is read from the fitted curve at half-maximal effect
Pol eta inh-2: qHTS for Inhibitors of Polymerase Eta: Confirmatory Assay for Cherry-picked Compounds. shares compounds with Pol eta inh-1. Pol eta primer extension, TAMRA/BHQ fluorescence, 10 min. Potency, µM, most hits filed as inhibitors. 64% of 2,600 active; also: potency is read from the fitted curve at half-maximal effect
Starred values were filed as active, the others as inactive; [ ] = another dose, or the depositor's remark. This is a sample that favours compounds with a hit; in the whole collection about 2.4% have one here. Calls follow the shape of the dose curve; as a rule, active = well fitted curve in the direction sought with a large enough effect; inconclusive = small, poorly fitted or top-dose-only effect, or another doubt; inactive = no such curve, though single readings can be large; an effect the other way counts as inactive or inconclusive.

What do the screens show for `Cc1c(Cl)cnc(NC(=O)COC(=O)/C=C/c2ccco2)c1Cl`?
Pol eta inh-1: 22µM*; POLI inh: 22µM*; TDP1 inh: inconclusive; Pol kappa inh-1: 79µM*; Pol iota confirm: inconclusive; Pol kappa inh-2: 60*; Pol eta inh-2: 60*

How did O=C(N/N=C/c1ccncc1)c1cccc(S(=O)(=O)Nc2ccc(Cl)cc2)c1 do in these assays?
Pol eta inh-1: 50µM*; POLI inh: 28µM*; Pol beta inh: inconclusive; Pol kappa inh-1: 28µM*; Pol iota confirm: 47*; Pol eta inh-2: 67*

Results for CCOc1ccc2nc(N3CCCC(C(=O)Nc4cccc(Cl)c4C)C3)sc2c1 (centres undefined) ?
Pol eta inh-1: -20%; POLI inh: 9%; Pol beta inh: 13%; TDP1 inh: 0%; Pol kappa inh-1: 4%

Results for COc1ccc(NC(=O)Cn2c(=O)oc3cc(S(=O)(=O)N4CCC(C)CC4)ccc32)c(OC)c1 ?
Pol eta inh-1: -22%; POLI inh: 12%; Pol beta inh: -1%; TDP1 inh: 4%; Pol kappa inh-1: -5%

How did CC1=Nc2ccccc2/C1=C\c1nc(-c2ccc(F)cc2)oc1O do in these assays?
Pol eta inh-1: inconclusive; POLI inh: inconclusive; Pol beta inh: 35µM*; TDP1 inh: 2%; Pol kappa inh-1: inconclusive; Pol iota confirm: inconclusive; Pol eta inh-2: 34*

Results for O=S(c1ccccc1)c1ccc2nnnn2n1 (centres undefined) ?
Pol kappa inh-1: 3%[60.1 µM]

What do the screens show for `CC1=C(C(=O)OC(C)C)C2(O)C(=O)c3ccccc3C2(O)N1` (centres undefined)?
Pol eta inh-1: 6%; POLI inh: 8%; Pol beta inh: 9%; TDP1 inh: 2%; Pol kappa inh-1: -13%

Results for COc1cc2cc(CNc3ccc(C)cc3)c(=O)n(CC(=O)Nc3ccc(F)cc3F)c2cc1OC ?
Pol eta inh-1: -20%; POLI inh: 26%; Pol beta inh: 21%; TDP1 inh: 3%; Pol kappa inh-1: -20%

Results for Cc1cc(C)n2c(SCC(=O)N(CCC#N)c3ccc4c(c3)OCCO4)nnc2n1 ?
Pol eta inh-1: 20µM*; Pol iota confirm: 27*; Pol kappa inh-2: 17*; Pol eta inh-2: 48*

Results for NS(=O)(=O)c1ccc(NC2=CC(=O)C(=O)c3ccccc32)cc1 ?
Pol eta inh-1: inconclusive; POLI inh: inconclusive; Pol beta inh: inconclusive; Pol kappa inh-1: -17%; Pol iota confirm: inconclusive; GALK confirm: 15µM*; Redox cycling: 11µM*; HEK293 viability: 7%; Pol eta inh-2: inconclusive

Results for Cc1ccc(C)n1/N=C1/NC(=O)CS1 ?
Pol eta inh-1: 2.2µM*; POLI inh: 2.5µM*; Pol beta inh: 18µM*; Pol kappa inh-1: 10µM*; PGK validate: inconclusive; Pol iota confirm: 42*; Pol eta inh-2: 30*

What do the screens show for `O=C(NCc1ccc2c(c1)OCO2)c1cc2ncc(Br)cn2n1`?
Pol eta inh-1: 10µM*; POLI inh: 22µM*; Pol beta inh: 14µM*; Pol kappa inh-1: -43%; Pol iota confirm: inconclusive; Pol eta inh-2: inconclusive

What do the screens show for `Cc1ccc(NC(=O)CSc2nc(-c3ccc(F)cc3)nc3c2Cc2c(CO)cnc(C)c2O3)cc1C`?
Pol eta inh-1: 6%; POLI inh: 4%; Pol beta inh: -1%; TDP1 inh: 0%; Pol kappa inh-1: -8%

What do the screens show for `O=C1c2cccc3cccc(c23)C(=O)N1Cc1cccnc1`?
Pol eta inh-1: -15%; POLI inh: 109%; Pol beta inh: -1%; TDP1 inh: -1%; Pol kappa inh-1: 0%

How did O=C1Nc2ccccc2/C1=N\N=C\c1ccc(O)c(O)c1 do in these assays?
Pol eta inh-1: 3.2µM*; POLI inh: 2.2µM*; Pol beta inh: 4.5µM*; TDP1 inh: 3%; Pol kappa inh-1: 5.6µM*; Pol iota confirm: inconclusive; Pol eta inh-2: 17*

What do the screens show for `COc1cc(/C=N/NC(N)=O)ccc1OCC(=O)Nc1ccc(C)c(C)c1`?
Pol eta inh-1: 28µM*; POLI inh: 32µM*; Pol beta inh: inconclusive; TDP1 inh: -5%; Pol kappa inh-1: 89µM*; Pol iota confirm: 42*; Pol eta inh-2: 76*

What do the screens show for `CC(=O)Nc1ccc(NS(=O)(=O)c2ccc(-c3cnc(C4CC4)o3)cc2)cc1`?
Pol eta inh-1: -6%; POLI inh: 19%; Pol beta inh: 5%; TDP1 inh: 1%; Pol kappa inh-1: -29%
